Measured values published in PubChem BioAssay.
Results with a measured potency or affinity are listed apart. Activity calls are given as the source filed them. Cut-off not given; nearly all actives show IC50 up to about 0.91 µM.

Biological target: Calcium-dependent protein kinase 4 (Plasmodium falciparum (isolate 3D7)) (UniProt Q8IBS5)
Assay: PfCDPK4 kinase inhibitors, biochemical, TCAMS library (AID 1159588)
Settings: recombinant PfCDPK4, Kinase-Glo ATP depletion luminescence

Calcium-dependent protein kinase 4 (Plasmodium falciparum (isolate 3D7)), sequence (Q8IBS5 whole entry, looked up): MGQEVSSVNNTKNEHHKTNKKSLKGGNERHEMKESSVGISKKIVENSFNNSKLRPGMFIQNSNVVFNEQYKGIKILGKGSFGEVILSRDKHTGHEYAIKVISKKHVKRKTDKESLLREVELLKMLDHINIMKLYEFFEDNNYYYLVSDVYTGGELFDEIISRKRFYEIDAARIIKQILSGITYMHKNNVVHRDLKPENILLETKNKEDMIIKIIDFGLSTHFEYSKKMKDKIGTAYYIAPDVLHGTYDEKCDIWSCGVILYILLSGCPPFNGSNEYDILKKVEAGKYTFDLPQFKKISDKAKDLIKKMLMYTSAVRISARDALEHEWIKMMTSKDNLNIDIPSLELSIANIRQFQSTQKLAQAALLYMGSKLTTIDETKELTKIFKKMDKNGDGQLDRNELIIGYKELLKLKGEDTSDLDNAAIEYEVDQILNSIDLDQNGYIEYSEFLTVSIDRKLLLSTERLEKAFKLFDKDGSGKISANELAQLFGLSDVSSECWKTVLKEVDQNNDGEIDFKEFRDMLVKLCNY

outcome, inactive:
CN1CCCN(Cc2ccc(-c3cccc(NC(=O)c4ccc(C#N)cc4)c3)cc2)CC1, COc1ccc(C2CCN(C#N)C2)cc1OC1CCCC1 (stereo unspecified), COc1cc2nc(N3CCN(C(=O)c4cccc(I)c4)CC3)nc(N)c2cc1OC, CN(CCNCc1ccc(-c2cccc(-c3nc4ccccc4[nH]3)c2)cc1)S(C)(=O)=O, COc1cccc2c(C)cc(NCc3ccc(Cl)cc3)nc12, CCOC(=O)c1[nH]c(-c2cccnc2)nc1NC(=S)NCc1ccccc1, CCOC(=O)c1cnc2c(OC)cc(OC)c(Cl)c2c1Nc1ccccc1, FC(F)(F)c1ccc2nc(-c3ccc(-c4ccc(CNCC5CCCO5)cc4)s3)[nH]c2c1 (stereo unspecified), CCCCOP(=O)(OCCCC)C(=Cc1ccc(O)c2ccccc12)P(=O)(OCCCC)OCCCC, Cc1cc2c3c(N)nc(N)nc3ccc2n1C(C)C, CN1CCN(CC(=O)Nc2ccc(-c3cccc(-c4nc5ccc(F)cc5[nH]4)c3)cc2)CC1, CCN1CCC(N(Cc2ccc(-c3ccc(C(F)(F)F)cc3)cc2)C(=O)Cn2c(CCc3cccc(F)c3F)cc(=O)c3cn(C)nc32)CC1, O=C(Nc1ccc(N2CCN(c3ncccc3C(F)(F)F)CC2)nc1)c1cccs1, COCCn1c(-c2cccc(Cl)c2)nn(-c2ccc([N+](=O)[O-])cc2C#N)c1=S, O=S(=O)(NCCN1CCCC1)c1cccc(-c2ccc(CNCc3ccccc3)cc2)c1, COc1cccc(NC(=O)[C@H](C(C)C)n2c(=O)[nH]c3ccccc3c2=O)c1
